Our source for the Potency values is PubChem BioAssay (NCATS).

The structures appear in SMILES notation. Results filed as inconclusive are left out. Where a call stands in place of a potency, no number is given. Calls of active or inactive are those of the source. Calls come from the whole dose curve; as a rule, active = well fitted cell-killing curve with a large enough effect; inconclusive = small, poorly fitted or top-dose-only effect, or effect the other way; inactive = no such curve, though single readings can be large or run the other way. *1 amine or outer side, *2 acyl side, *3 side chain or, on linkers, in order; H or OH if unused. Where a SMILES comes first, the peptide text is derived from it. Bridges are numbered along the chain shown (N, C = ends). [ ]: non-standard residue; d: D form. The star is where a group is joined. X5 = NC1=N[C@@H]([C@H](N[*:1])C(=O)[*:2])C[C@H](O)N1; ΔAla(Z-3-ureido) = NC(=O)N/C=C(\N)C(=O)O; β3hOrn = NCCC[C@H](N)CC(=O)*; Dap = NC[C@H](N)C(=O)O

This experiment can be described thus: qHTS assay to identify small molecule inhibitors of chordoma cells - UCH-1 (AID 1259355). Note: nearly all actives have a fitted effect of over 55% in size. The conditions noted are these: UCH-1 chordoma viability, CellTiter-Glo, 48 h, combination, with auranofin plus four topoisomerase inhibitors; series mostly up to 46.1 µM. The text has this: NIH Chemical Genomics Center [NCGC]
Chordoma is a rare and slow growing tumor that can occur anywhere along the spine, from the base of the skull to the tailbone. Current treatment options for chordoma is surgery and radiation therapy for those who are not candidates for surgery. But chordomas tend to return in the same location or surrounding areas of the original tumor after surgery and/or radiation. Chemotherapy can slow down the progression of the tumor. As chordoma is slow growing, the general cytotoxic agents that kill fast growing cells are ineffective, and some patients have been reported to respond to molecularly targeted drugs.
NCATS Pharmaceutical Collection (NPC) containing approximately 3000 clinically approved and investigational drugs were used to screen at 15 concentrations in a chordoma cell lines, UCH-1, to identify small molecule compounds that can inhibit chordoma cell growth.
NCGC Assay Protocol Summary:
Human chordoma cell line UCH-1 was dispensed at 800 per well in 4uL of culture medium into white solid bottom 1536-well plates (Corning Life Sciences, Corning, NY) using a Multidrop Combi (Thermo Scientific, Waltham, MA) dispenser. The assay plates were incubated at 37 C and 5% CO2 for an overnight, and then 23nL of compounds dissolved in DMSO and positive control were transferred using a Pintool station (Wako, San Diego, CA). Compound treatment was followed by the addition of 1uL of the combination compounds (1uM Auranofin, 500nM each of Camptothecin, Doxorubicin, Rubitecan, and Topotecan) and assay medium to each well of the assay plates using Flying Reagent Dispenser (FRD, Aurora Discovery, San Diego, CA). The assay plates were incubated at 37 C and 5% CO2 for 48hr. Then 5uL of CellTiter-Glo reagent (Promega Corporation, Madison, WI) was added to each well of the assay plates using FRD. After 30min incubation at room temperature, the luminescence signal was quantified using a ViewLux plate reader (PerkinElmer, Shelton, CT).
(In general: In qHTS, concentration-response curves come from the screen itself.)
Take `Oc1ccc(Cl)c2c1CCC2`: the Potency entry was “inactive”. In the case of `CC(=O)[C@H]1CC[C@H]2[C@@H]3C=CC4=CC(=O)CC[C@@]4(C)[C@H]3CC[C@]12C` it was “inactive”; in that of `COC(=O)[C@H]1[C@H]2C[C@@H]3c4[nH]c5cc(OC)ccc5c4CCN3C[C@H]2C[C@H](OC)[C@@H]1OC`, “inactive”. In the case of `CCC(C)[C@@H](N)C(=O)O` (stereo not given in full) it was “inactive”. With `C=CCN1CCCC1CNC(=O)c1cc(S(N)(=O)=O)cc(OC)c1OC` (stereo not given) the entry was “inactive”; with `CC(C)C[C@@H](NC(=O)[C@@H](O)[C@H](N)Cc1ccccc1)C(=O)O`, “inactive”. As for `CC(C)(C)NC[C@H](O)COc1ccccc1C1CCCC1`, the Potency result was “inactive”.

Turning to `O=P(O)(O)OP(=O)(O)O`, the Potency result is “inactive”. With `FC(F)(F)C(F)(F)C(F)(F)C(F)(F)C(F)(F)F` the entry was “inactive”; with `CNC(C)CCC=C(C)C` (stereo not given), “inactive”; with `Cc1ncc[nH]1`, “inactive”. For `NCCC[C@H](N)CC(=O)N[C@H]1CNC(=O)[C@H]([C@H]2C[C@H](O)NC(N)=N2)NC(=O)/C(=C/NC(N)=O)NC(=O)[C@H](CO)NC(=O)[C@H](CO)NC1=O` (β3hOrn-[Dap]SS[ΔAla(Z-3-ureido)][X5]; lactam 1-C), the Potency result is “inactive”.

On to `CCCOC(=O)c1ccccc1O`, for which the Potency entry was “inactive”. In the case of `CC(=O)Nc1ccc(NC(=S)NC(=O)c2ccc(C(C)(C)C)cc2)cc1` it was “inactive”; in that of `CC(C)=CCC/C(C)=C/CC/C(C)=C/CC/C=C(\C)CC/C=C(\C)CCC=C(C)C`, “inactive”; in that of `CN(C)CCCSc1ccccc1NC(=O)/C=C/c1ccccc1`, “inactive”. With `C=CC[N+]1([C@H]2C[C@H]3[C@@H]4CC[C@H]5C[C@H](O)[C@@H](N6CCOCC6)C[C@]5(C)[C@H]4CC[C@]3(C)[C@H]2OC(C)=O)CCCC1` the entry was “inactive”. In the case of `O=C(NNCNNC(=O)c1ccncc1)c1ccncc1` it was “inactive”. Consider `C/C=C/C=C/C(=O)O`, for which the Potency result is “inactive”. In the case of `CNC(=O)[C@H](Cc1c[nH]c2ccccc12)NC(=O)[C@@H](CC(=O)NO)CC(C)C` it was “inactive”; in that of `C#C[C@]1(O)CC[C@H]2[C@@H]3CCC4=C(CCC(=O)C4)[C@H]3CC[C@@]21C`, “inactive”.

For `CCN(CC)C(=S)S`, the Potency result is “inactive”. In the case of `CC(=O)NCCCS(=O)(=O)O` it was “inactive”; in that of `COc1cc2c(cc1OC)[C@@H](c1ccccc1)CN(C)CC2`, “inactive”. Turning to `CC(C)(C)c1ccc2c(S(=O)(=O)O)c(C(C)(C)C)ccc2c1`, the Potency entry was “inactive”. In the case of `C/C(=C\C(=O)OCCCCCCCCC(=O)O)C[C@@H]1OC[C@H](C[C@@H]2O[C@H]2[C@@H](C)[C@H](C)O)[C@@H](O)[C@H]1O` it was “inactive”; in that of `O=C1CCC(c2ccccc2)(C2CCN(Cc3ccccc3)CC2)C(=O)N1` (stereo not given), “inactive”; in that of `CC(C)CCC[C@@H](C)[C@H]1CC[C@H]2[C@@H]3CC[C@@H]4C[C@H](O)CC[C@]4(C)[C@H]3CC[C@]12C`, “inactive”.

In the case of `CCOC(=O)[C@@H](N)CS`, the Potency result is “inactive”. For `CC(C)=CCC/C(C)=C/CC/C(C)=C/CC/C(C)=C/CC1=C(C)C(=O)c2ccccc2C1=O`, the Potency result is “inactive”.

Consider `Nc1nc2c(c(=O)[nH]1)N(C=O)C(CNc1ccc(C(=O)N[C@@H](CCC(=O)O)C(=O)O)cc1)CN2` (stereo not given in full), for which the Potency entry is “inactive”. With `Oc1cccc(O)c1O` the entry was “inactive”; with `NC(=O)Oc1ccc(Cc2ccccc2)cc1`, “inactive”; with `COc1ccc(C(=O)c2ccc(C)cc2)c(O)c1`, “inactive”. Turning to `CO[C@@]1(NC(=O)C2SC(=C(C(N)=O)C(=O)O)S2)C(=O)N2C(C(=O)O)=C(CSc3nnnn3C)CS[C@@H]21` (stereo not given in full), the Potency result was “inactive”. For `CC(C)c1ncc([N+](=O)[O-])n1C`, the Potency result was “inactive”. With `CC(C)(Oc1ccc(C2CCCc3ccccc32)cc1)C(=O)O` (stereo not given) the entry was “inactive”; with `NS(=O)(=O)c1cc2c(cc1Cl)NC(Cc1ccccc1)NS2(=O)=O` (stereo not given), “inactive”; with `F[Si-2](F)(F)(F)(F)F`, “inactive”. With `CC(C)(COP(=O)(O)OP(=O)(O)OC[C@H]1O[C@@H](n2cnc3c(N)ncnc32)[C@H](O)[C@@H]1OP(=O)(O)O)C(O)C(=O)NCCC(=O)NCCS` (stereo not given in full) the entry was “inactive”.
